CHT inh: inhibitors of human choline transporter CHT; AID 488975, 2010; B-score at 10 µM; High affinity choline transporter 1 (Homo sapiens), Q9GZV3; CHT-expressing cells, membrane potential dye, choline response; stronger effect = lower value; actives 0.86% (n = 310,000);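 active = B-score over 3 SD under the library average, and starting fluorescence ratio not unusually high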;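 note: choline stimulus applied at its EC90 after an EC20 pre-addition; B-score computed on integrated fluorescence ratio after choline addition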
Target sequence (Q9GZV3 whole entry, looked up): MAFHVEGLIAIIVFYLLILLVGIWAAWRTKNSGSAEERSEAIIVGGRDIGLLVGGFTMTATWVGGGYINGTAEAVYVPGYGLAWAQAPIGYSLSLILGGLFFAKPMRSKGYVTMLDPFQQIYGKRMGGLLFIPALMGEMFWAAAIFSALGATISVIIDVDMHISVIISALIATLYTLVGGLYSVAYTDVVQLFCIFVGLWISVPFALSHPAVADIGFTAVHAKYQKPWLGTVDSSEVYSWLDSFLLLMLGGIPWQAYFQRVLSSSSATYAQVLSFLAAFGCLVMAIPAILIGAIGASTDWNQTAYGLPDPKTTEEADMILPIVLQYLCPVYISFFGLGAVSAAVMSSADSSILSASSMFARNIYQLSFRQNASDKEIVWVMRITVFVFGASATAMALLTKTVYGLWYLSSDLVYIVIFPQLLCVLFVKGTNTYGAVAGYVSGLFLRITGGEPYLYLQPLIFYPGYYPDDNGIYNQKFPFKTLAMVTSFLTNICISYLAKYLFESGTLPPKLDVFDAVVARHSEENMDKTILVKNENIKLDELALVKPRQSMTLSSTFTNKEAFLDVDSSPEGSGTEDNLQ
CHT PAM: CHT positive allosteric modulators, primary screen, cell-based, membrane potential dye, choline EC20; High affinity choline transporter 1 (Homo sapiens), Q9GZV3; CHT-expressing cells; stronger effect = higher value; LV-AA mutant CHT in HEK293 cells; B-score at 10 µM; actives 0.49% (n = 310,000); AID 488977, 2010;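 active = initial fluorescence not abnormally high and integrated response B-score, plate-corrected, over 3 SD above library mean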
TMEM16A inh: TMEM16A chloride channel inhibitors, primary screen, cell-based, HTS. HEK293 TMEM16A/YFP iodide influx fluorescence, ionomycin. normalized B-score (activity score, 25-100; higher = stronger inhibition) at 10 µM. actives 1.2% (n = 310,000);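 active = ratio plate-corrected score three or more library SD toward inhibition, starting fluorescence score within five deviations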;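 note: score derived from kinetic fluorescence span divided by baseline fluorescence per well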
ANO1 activ: TMEM16A chloride channel activators or potentiators, primary screen, cell-based, HTS | actives 0.3% (n = 340,000) | B-score at 10 µM | Anoctamin-1 (Mus musculus), Q8BHY3 | HEK293 TMEM16A/YFP-H148Q/I152L, iodide quench fluorescence; stronger effect = lower value;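 active = fluorescence-ratio B-score plate-corrected deviation score at least 3 library SD below zero, with starting fluorescence score within 5 deviations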;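 note: channel opened by trigger with iodide after compound preincubation; score built on the fluorescence ratio of max minus min over baseline; more negative score means more quench and so TMEM16A activation or potentiation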
CHT act confirm: CHT activators, confirmation, cell-based, membrane potential dye, duplicate; shares compounds with CHT PAM; CHT-expressing cells, membrane potential dye fluorescence (FDSS); % of choline EC20–EC90 response window; HEK293 expressing CHT LV-AA mutant; choline added at its EC20; activation, % at 10 µM; actives 91% (n = 2,500); AID 504833, 2011;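 active = primary screen active, with duplicate mean activation above negative control mean plus 3 SD, cut at about 11% in these data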
HEK293 MP dye: membrane potential response in parental HEK293 cells, counter-screen for CHT activator project, cell-based, membrane potential dye; ratio readout change at 10 µM, hits read low; shares compounds with CHT PAM; membrane potential dye fluorescence (FDSS); measured after EC20 choline addition; actives 62% (n = 2,500);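 active = duplicate-averaged ratio beyond 3 SD from buffer wells, up or down, though filed actives are nearly all decreases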
A number is an active result; i = inactive; nt = no result given. Rows were chosen to be rich in hits. Some 2.4% of all compounds tested hit in one or more screens of this group.

SMILES	CHT inh	CHT PAM	TMEM16A inh	ANO1 activ	CHT act confirm	HEK293 MP dye
O=C(O)/C=C/C(=O)Nc1ccc(Cc2ccc(NC(=O)/C=C/C(=O)O)cc2)cc1	i	i	i	i	nt	nt
O=C(c1ccccc1CCc1ccccc1)N1CCN(c2ccccn2)CC1	i	6.5	i	i	27	i
Nc1ccccc1C(=O)NNC1=C(C(=O)C(F)(F)F)CCC1	i	i	i	i	nt	nt
CCCC1=[N+](CC(=O)c2ccccc2)CCn2c(C)ccc21	i	8.1	i	i	40	i
N#CCC(=O)NNc1c([N+](=O)[O-])cc(C(F)(F)F)cc1[N+](=O)[O-]	i	i	i	i	27.4	-44.3
CCCc1cc(-c2nc(N)ncc2-c2csc(C)n2)c(O)cc1OC	i	i	i	i	nt	nt
Clc1ccc(-c2c[n+]3c(n2-c2ccccc2)SCC3)cc1	i	i	i	i	43	-28
O=S(=O)(N/N=C/c1ccc2c(c1)OCCO2)c1ccccc1	i	i	i	i	nt	nt
O=C(CN(Cc1ccc(F)cc1)C(=O)CCC(=O)Nc1nccs1)NCc1ccc(F)cc1	i	i	i	i	nt	nt
COc1cc(-c2nc3ccccn3c2N)ccc1O	i	i	i	i	nt	nt
Cc1cc(N2CCN(Cc3cn(C)nc3-c3ccccc3F)CC2)cc(C)n1	i	i	i	i	77	-74
Cc1ccc2c(c1)c(-c1ccccc1)nc1nncn12	i	i	i	i	38.1	-32.5
COc1ccc2c(c1)c(C)cc[n+]2Cc1ccccc1	i	6.73	i	i	73.5	-67.4
Cn1c(O)c(N=NC(=O)c2cccc(S(=O)(=O)N3CCCCC3)c2)c2ccccc21	i	i	i	i	nt	nt
CCc1cc(=O)oc2cc(C)cc(OC(C)C(=O)NCCCN3CCOCC3)c12 (configuration not stated)	i	i	i	i	43	-33
Cc1nc(NC(C)c2ccccc2)c2c3c(sc2n1)CCC3 (configuration not stated)	i	i	i	i	18	i
CCC(O)(CC)C(=O)N/N=C/c1cc(Br)cc(Br)c1O	i	i	i	i	14	i
COc1ccc(CNC(=O)C2CCCN(C(=O)Nc3ccccc3OC)C2)cc1 (configuration not stated)	i	i	i	i	nt	nt
C/C(=N\Nc1ccccn1)c1ccc(C#N)cc1	i	i	i	i	29.8	-55.9
Cc1ccc(-n2cc(CNCCCn3ccnc3C)c(-c3ccc(F)cc3)n2)cc1	i	i	i	i	32	-32
CC(Cc1cccs1)NC(=O)Nc1cccc(Cl)c1 (configuration not stated)	i	i	i	i	nt	nt
CCOC(=O)C1CCCN(C(=O)C2CCC(CNS(=O)(=O)c3ccc(NC(C)=O)cc3)CC2)C1 (configuration not stated)	i	i	i	i	i	i
CCN(CC)CCn1c(NCc2nc3ccccc3n2Cc2ccccc2)nc2ccccc21	i	7.72	i	i	43.6	i
Cc1ccc(-c2nc3ncccn3c2NC2CCCCC2)o1	i	i	i	i	36	i
O=C1c2cc(S(=O)(=O)NCCO)ccc2-c2ccc(S(=O)(=O)NCCO)cc21	i	i	i	i	41.0	-35
SMILES	CHT inh	CHT PAM	TMEM16A inh	ANO1 activ	CHT act confirm	HEK293 MP dye
CCc1ccc(C(O)(CNCc2ccccc2)c2ccccc2)cc1 (configuration not stated)	i	i	i	i	24.5	i
COc1ccc(-c2nc3cccc(C)n3c2NCC2CCCO2)cc1O (configuration not stated)	i	i	i	i	54	-57
Cc1ccc(C)c(S(=O)(=O)N2CCN(C(=O)c3cc(S(=O)(=O)NCc4ccccc4)ccc3C)CC2)c1	i	i	i	i	22	i
Cc1nc(NCCCO)c(C#N)c2c1COC(C)(C)C2	i	i	i	i	nt	nt
Cc1sc(NC(=O)c2ccccc2)c(C(=O)NCCN(C)C)c1C	i	i	i	i	36.7	-57.3
CCn1c2ccccc2c2cc(CNCc3ccc(OC)cc3OC)ccc21	i	16	100	i	i	i
Nc1nc(NC2CCCC2)cc(=O)[nH]1	nt	nt	nt	i	nt	nt
COC(=O)CSc1nnc2c3c4c(sc3nc(-n3nc(C)cc3C)n12)COC(C)(C)C4	i	i	i	i	nt	nt
Cc1ccc(S(=O)(=O)c2nc(-c3ccco3)oc2SC(C)C)cc1	i	i	i	i	14.6	i
Cc1ccccc1NS(=O)(=O)c1cc2c3c(c1)CC(=O)N3CCC2	i	i	i	i	nt	nt
Cc1c(C(O)CN2CCN(Cc3ccc4c(c3)OCO4)CC2)c2ccccc2n1C (configuration not stated)	i	6.8	i	i	31	-27
CCc1nc2ccccc2n1CC(=O)N1CCN(Cc2ccccc2)CC1	i	i	i	i	nt	nt
CN(C)CCN(Cc1ccccc1)S(=O)(=O)c1ccc2c(c1)n(C)c(=O)c(=O)n2C	i	12.1	i	i	73.9	-81.2
COc1ccc(Br)cc1CN(C)C(=O)c1ccccc1OCc1c(C)noc1C	i	i	i	i	38	i
Nc1ccc(S(=O)(=O)NCC2CCCCO2)cc1 (configuration not stated)	nt	nt	nt	i	nt	nt
Cc1ccn2c(Nc3ccc4c(c3)OCO4)c(-c3ccccn3)nc2c1	i	6.3	i	i	51	i
O=C(NCC1CCCO1)c1cc2c(s1)CS(=O)(=O)C2 (configuration not stated)	i	i	i	i	nt	nt
C[n+]1cn(/N=C/c2ccccc2)c2ccccc21	i	6.6	i	i	56	-55
O=C(NCCCCc1ccccc1)c1cccc([N+](=O)[O-])c1	i	i	i	i	nt	nt
COc1ccc(NC2CCCN(C(=O)c3csc(C)n3)C2)cc1 (configuration not stated)	i	i	i	i	nt	nt
Fc1ccc(-c2nc3ccncc3[nH]2)cc1	i	7.92	i	i	59.4	-64.8
COc1ccc(CCCc2nnc(SCC(=O)Nc3ncc(C)s3)o2)cc1	i	i	i	i	nt	nt
Cc1ccc(/C=C/S(=O)(=O)NCC(=O)OCC(=O)Nc2c(F)cccc2F)cc1	i	i	i	i	nt	nt
c1ccc2c(c1)nc1n2CCN1CCNC1CCCCC1	i	i	i	i	nt	nt
COc1ccc(C(N)c2nccc3cc(OC)c(OC)cc23)cc1OC (configuration not stated)	i	7.3	i	i	53	-41
CCS(=O)(=O)N1CCC(C(=O)NCc2cccs2)CC1	i	i	i	i	nt	nt
Cc1ccc(NC2=C(Cl)C(=O)OC2OC(=O)c2ccco2)cc1 (configuration not stated)	i	i	i	i	nt	nt
